# Data from PubChem BioAssay AID893 (National Center for Advancing Translational Sciences (NCATS), 2007).
# Values joined by “and” are separate entries in the source; they are usually repeats but may differ in a detail not shown here. Identical values can stand only once. The whole screen tested about 75,000 compounds, of which about 5,700 (7.6%) were called active. Roughly 7% stayed inconclusive and do not appear here. The list comes from a sample in which actives are over-represented; it also holds similar structures and randomly drawn compounds. Unmarked numbers belong to inactive results. The call rests on the fitted dose curve; in most records, active means well fitted inhibition curve with a large enough effect; inconclusive means small, poorly fitted or top-dose-only effect; inactive means no such curve, though single readings can be large or run the other way.
# Target: 3-hydroxyacyl-CoA dehydrogenase type-2 (Homo sapiens) (UniProt Q99714)
# Assay: qHTS Assay for Inhibitors of HSD17B4, hydroxysteroid (17-beta) dehydrogenase 4;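 further: the protocol describes HADH2 (HSD17B10) and not the HSD17B4 of the title; nearly all actives have a fitted effect of over 70% in size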
# Settings: recombinant HSD17B10, NADH fluorescence kinetic; series mostly up to 57.1 µM; activity change, negative = inhibition: at the top concentration
# How it was run: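 20 nM HADH2, pH 9.0 Tris/Tween; cpd preinc 15 min RT; start w/ 1 mM NAD+ + 90 uM b-hydroxybutyryl-CoA; kinetic fluor ex360/em450 q30s x 4 min; delta last-first.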
# On the % scale 0 is the no-effect control and ±100 the full control effect; potency means the concentration at half of the fitted maximal effect.
Compound,"activity change, negative = inhibition",Potency
COc1ccc(-n2c(C)nc3c(cnn3-c3ccccc3)c2=O)cc1,1.94%,–
COCCNc1ncnc2ccc(-c3ccccc3CN(C)C)cc12,4.95%,–
N#Cc1c(NC(=O)CSc2nc3ccccc3c(=O)n2Cc2ccco2)sc2c1CCCC2,-28.8%,–
O=C(CCSCCc1ccccn1)Nc1nccs1,-2.41%,–
COc1ccc(C2CC(=O)C=C(NCC3CCCO3)C2)cc1 (stereo unspecified),-5.32%,–
CN(C)/C=C1/Nc2ccccc2C1=O,-21.3%,–
CCOc1ccccc1C(=O)NCc1ccco1,–,25.1 µM (active)
CCCCCN(C(=O)NC(=O)Nc1ccccc1C)S(C)(=O)=O,4.95%,–
CCCn1c(C(O)c2cc(OC)ccc2OC)nc2ccccc21 (stereo unspecified),-0.382%,–
Cc1ccccc1NC(=O)c1ccccc1,-1.95%,–
COc1ccc(F)cc1S(=O)(=O)Nc1ccc2c(c1)OCO2,-14.2%,–
CC1CCN(Cc2nc3c(c(=O)n(C)c(=O)n3C)n2CCc2ccccc2)CC1,5.22%,–
O=c1c2ccccc2oc2nc(C3CCCCC3)n(Cc3ccco3)c(=O)c12,-7.64%,–
CCOc1ccc(NC(=O)CSc2nc3c(c(=O)n2-c2ccccc2OC)SCC3)cc1,-23.4%,–
COc1cccc(-c2nc(S(=O)(=O)c3ccccc3)c(N3CCOCC3)o2)c1,-22.1%,–
COc1ccccc1CNc1ccnc(-c2c(C)noc2C)n1,-9.74%,–
COC(=O)c1ccccc1NC(=O)c1cncc(Br)c1,4%,–
Cc1cc(C)c2nc(N3CCCC3)c(C#N)cc2c1,–,31.6 µM (active)
c1ccc(-c2cc(-c3nnc4sc(-c5ccccn5)nn34)[nH]n2)cc1,–,31.6 µM (active)
C=C(C)C1CC=C(CO)CC1 (stereo unspecified),2.12%,–
COc1cccc(N(CC(=O)Nc2cccc(N(C)S(C)(=O)=O)c2)S(C)(=O)=O)c1,8.68%,–
CC(=O)NCCc1ccc(S(=O)(=O)N(C)C2CCS(=O)(=O)C2)cc1 (stereo unspecified),-5.85%,–

Compound,"activity change, negative = inhibition",Potency
O=C(O)C1CCN(c2ncnc3ccc(-c4ccccc4C(F)(F)F)cc23)CC1,-0.266%,–
CCCn1c(C(O)c2ccc(OCC)cc2)nc2ccccc21 (stereo unspecified),4.24%,–
CC1(C)OC2CC(=O)OC[C@@]23C1CC(=O)[C@]1(C)C3CC[C@@]2(C)C(c3ccoc3)OC(=O)C3O[C@@]321 (stereo partly specified),8.38%,–
COC(=O)c1ccc(C2NC(=O)NC(C)=C2C(=O)N(C)C)cc1 (stereo unspecified),-0.293%,–
Cn1c(=O)c2c(nc(NCCc3ccccc3)n2Cc2ccccc2)n(C)c1=O,–,31.6 µM (active)
C[C@@H]1/C=C\CC(=O)OC[C@H]2O[C@@H](C=C[C@@H]2O)[C@H](C)/C=C\CC(=O)OC[C@H]2O[C@H]1C=C[C@@H]2O,-0.26% [at 11.4 µM],–
CCOC(=O)N1CCN(C(=O)c2cn(C)c3ccc(S(=O)(=O)N4CCCC4)cc3c2=O)CC1,-11.3%,–
CSc1sc(C)cc1C1C(C#N)=C(N)N(c2cccnc2)C2=C1C(=O)CCC2 (stereo unspecified),–,15.8 µM (active)
CS(=O)(=O)N1CCN(C(=O)c2cc3ccccc3oc2=O)CC1,-9.3%,–
O=C(O)CS(=O)c1ccc2c3c(cccc13)C(=O)c1ccccc1-2 (stereo unspecified),-2.63% [at 11.4 µM],–
Cc1ccc2c(NC(=O)C3CC3)cccc2n1,5.59%,–
Cn1c(C(=O)N2CCC(C(N)=O)CC2)cc2c(=O)n(C)c3ccccc3c21,-10.8%,–
C[C@@H](C(=O)Nc1ccc2ccccc2c1)[C@@H]1C[C@@]1(C)[C@@H](NC(=O)c1cccnc1)c1ccccc1,1.96%,–
NS(=O)(=O)c1ccc(CCNC(=O)Nc2ccc(Cl)cc2)cc1,-7.81%,–
O=C(c1cccc(S(=O)(=O)N2CCOCC2)c1)N1CCOCC1,1.57%,–
COc1ccc(-c2c3c(=O)n(C)c(=O)n(C)c3cn2-c2cccc(OC)c2)cc1,3.18%,–
CCc1nc2oc3ccccc3c(=O)c2c(=O)n1Cc1ccc(OC)cc1,-5.68%,–
COc1ccc(CCn2c(-c3ccco3)nc3nc4ccccc4nc32)cc1OC,-12.8%,–
C/C(Cl)=C\Cn1c(Nc2cccc(C)c2)nc2c1c(=O)n(C)c(=O)n2C,10.6%,–
COc1ccccc1C(=O)NCCn1cc(SCC(=O)NCc2ccco2)c2ccccc21,-14.1%,–
COc1ccc(C2C3=C(CC(C)(C)CC3=O)Oc3ncn4nc(-c5cccnc5)nc4c32)cc1OC (stereo unspecified),6.85%,–
Cc1nc(Nc2ccc3c(c2)OCCO3)c2nnn(Cc3ccccc3Cl)c2n1,–,31.6 µM (active)

Compound,"activity change, negative = inhibition",Potency
COc1ncc2nc(-c3ccc(Cl)cc3)c(=O)n(-c3ccccc3)c2n1,–,25.1 µM (active)
O=C(Nc1ncc2c(n1)CC(c1ccco1)CC2=O)c1ccc(Cl)cc1 (stereo unspecified),-13.7%,–
CCOC(=O)CN(C(=O)CN1CCOCC1)c1ccc(Br)cc1,3.7%,–
Cc1cc(Cl)c(S(=O)(=O)NCC2CCCO2)cc1OCC(N)=O (stereo unspecified),4.23%,–
COc1ccc(/C=C/NC(=O)Cc2ccc(OC)c(OC)c2)cc1,-1.94% [at 11.4 µM] and 1.41% [at 11.4 µM],–
CC(C)CCNC(=O)CCNS(=O)(=O)c1ccc(Cl)cc1,10.5%,–
O=C(N1CCOCC1)N(Cc1ccccc1)c1ccccn1,–,inactive
O=C(CN1CCN(S(=O)(=O)c2ccc(F)cc2)CC1)Nc1ccccc1F,-0.0846%,–
CC(=O)N1[C@H](C)C=C[C@]1(Cc1ccccc1)C(=O)NCc1ccccn1,-2.62%,–
COC(=O)[C@@]1(Cc2ccc(OC)cc2)[C@H]2c3cc(C(=O)N4CCCC4)n(Cc4ccc(C(F)(F)F)nc4)c3C[C@H]2CN1C(=O)c1ccccc1,5.51%,–
CC1(C)OC(C(O)(c2ccccc2)c2ccccc2)C(C(O)(c2ccccc2)c2ccccc2)O1 (stereo unspecified),1.95% [at 11.4 µM],–
Cc1noc(/C=C/N(C)C)c1S(=O)(=O)N1CCCC(C(=O)NCc2ccco2)C1 (stereo unspecified),-2.89%,–
CCOC(=O)Cc1c(C)nc2c(C#N)c(C)nn2c1C,–,25.1 µM (active)
CCC(C(=O)NC1CCCC1)N(C(=O)c1snc(C(N)=O)c1N)c1ccc2c(c1)OCCO2 (stereo unspecified),-17.9%,–
Cc1c(C(=O)NCCN2CCOCC2)sc2nc(-c3ccc(F)cc3)cn12,6.66%,–
Cc1cc(=O)[nH]c(SCc2cc(Cl)ccc2OC(F)F)n1,-11.7%,–
c1ccc2c(Nc3ccncc3)nc(-c3ccoc3)nc2c1,–,20 µM (active)
CCN(CC)C(=O)CSc1nnc(-c2cccc(OC)c2)o1,10.4%,–
Cc1nc2ccccc2c2oc(C(=O)NCC3CCCO3)cc12 (stereo unspecified),–,31.6 µM (active)
C=CCc1cccc2cc(C(=O)N3CCN(C(=O)OCC)CC3)c(=O)oc12,–,25.1 µM (active)
CN1C(=O)c2ccc(NC(=O)C3CCCCC3)cc2C1=O,–,25.1 µM (active)
CCOc1ccc(S(=O)(=O)n2ccnc2)c2ccccc12,-4.92%,–
